Assay outcomes (PubChem)
SKKanGAS inh: inhibitors of SKKanGAS S. pyogenes growth in kanamycin (SK-promoter or general growth effect); BacTiter-Glo, 6 h; inhibition, % at 7.5 µM; 1.3% of 300,000 active; AID 1662;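 active means mean replicate score, as percent of positive control median, at least 50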;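 further: strain carries kanamycin resistance gene driven by streptokinase promoter and grows in 40 µg/ml kanamycin; loss of luminescence reflects streptokinase promoter inhibition or plain growth inhibition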
tim10-1 inh: inhibits growth of tim10-1 mutant yeast. S. cerevisiae tim10-1 ts strain growth, BacTiter-Glo, 24 h. inhibition, % at 20 µM. 2.2% of 330,000 active. AID 463190;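 active means inhibition of at least 40%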;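 further: mutant grown at 25 °C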
TIM10 inh: growth inhibitors of TIM10 yeast strain. S. cerevisiae TIM10 strain growth, BacTiter-Glo luminescence, 24 h. inhibition, % at 10 µM. 1.4% of 330,000 active. AID 463195;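 active means inhibition of 40% or more at the single tested concentration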;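 further: wild-type TIM10 isogenic control strain grown at permissive 25 °C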
PfHsp90 set2: growth inhibition of yeast expressing Plasmodium Hsp90; inhibition, % at 9.4 µM; S. cerevisiae expressing PfHsp90, BacTiter-Glo ATP, 48 h; yeast lacking PDR1 and PDR3 efflux regulators; 0.32% of 310,000 active; AID 504621;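 active means every replicate shows inhibition above about 80%, whatever the replicate mean, limit read from the data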
tim23-1 inh: inhibits growth of tim23-1 mutant yeast; AID 463212; inhibition, % at 20 µM; S. cerevisiae tim23-1 growth, BacTiter-Glo luminescence, 24 h; 1.3% of 330,000 active;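 active means growth inhibition of the mutant yeast at or above 50%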;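 further: temperature-sensitive mutant grown at 25 °C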
ATG4B inhibitor: blocks human ATG4B protease cleavage of LC3 substrate | Q9Y4P1 | ATG4B cleavage of LC3-PLA2, NBD-HPC fluorescence, 1 h | inhibition, % at 8.33 µM | 0.51% of 340,000 active | AID 504462; in the data active means inhibition above about 40%
Target sequence (Q9Y4P1 whole entry, looked up): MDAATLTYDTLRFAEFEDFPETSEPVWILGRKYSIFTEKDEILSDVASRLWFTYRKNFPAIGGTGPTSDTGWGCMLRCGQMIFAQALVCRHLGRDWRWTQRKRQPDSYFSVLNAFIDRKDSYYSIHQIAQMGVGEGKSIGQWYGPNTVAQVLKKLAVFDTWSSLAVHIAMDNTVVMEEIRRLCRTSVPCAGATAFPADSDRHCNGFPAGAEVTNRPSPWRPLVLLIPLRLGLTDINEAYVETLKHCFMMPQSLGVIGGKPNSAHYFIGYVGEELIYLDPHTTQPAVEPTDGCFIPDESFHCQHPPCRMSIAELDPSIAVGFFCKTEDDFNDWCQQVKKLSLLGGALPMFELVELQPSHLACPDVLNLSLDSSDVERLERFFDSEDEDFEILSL
tim10-1 confirm: tim10-1 yeast growth inhibition, confirmed. shares compounds with tim10-1 inh. S. cerevisiae tim10-1 ts strain growth, BacTiter-Glo, 24 h. inhibition, % at 20 µM. 56% of 7,400 active. AID 463213;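 active means inhibition of yeast growth at or above a set limit in either of two repeat tests at 20 µM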;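 further: tim10-1 mutant grown at permissive 25 °C to find synthetic lethal compounds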
A number is an active result. This is a sample that favours compounds with a hit; in the whole collection about 4.7% have one here.

For CC(C)N1CCc2c(sc(NC(=O)C3CCCCC3)c2C(N)=O)C1 the results were SKKanGAS inh inactive, tim10-1 inh inactive, TIM10 inh inactive, PfHsp90 set2 inactive, tim23-1 inh inactive and ATG4B inhibitor inactive.
`COc1ccc2[nH]c(=O)c(CN(C3CCCCC3)C(c3nnnn3Cc3ccco3)C(C)C)cc2c1` (stereo not given) gave SKKanGAS inh inactive, tim10-1 inh 41, TIM10 inh inactive, PfHsp90 set2 inactive, tim23-1 inh inactive, ATG4B inhibitor inactive and tim10-1 confirm inactive.
For Nc1ccc2oc(-c3cccc(Br)c3)nc2c1 the results were SKKanGAS inh inactive, tim10-1 inh 60, TIM10 inh inactive, PfHsp90 set2 inactive, tim23-1 inh inactive, ATG4B inhibitor inactive and tim10-1 confirm 50.
Screening C=CC[n+]1c(/C=C/c2ccc(OC(C)=O)c(OC)c2)ccc2ccccc21 returned SKKanGAS inh inactive, tim10-1 inh 56.9, TIM10 inh inactive, PfHsp90 set2 inactive, tim23-1 inh inactive, ATG4B inhibitor inactive and tim10-1 confirm 38.2.
`O=C(/C=C\c1ccco1)Nc1ccc(N2CCN(C(=O)c3ccccc3)CC2)cc1` gave SKKanGAS inh inactive, tim10-1 inh 42.3, TIM10 inh inactive, PfHsp90 set2 inactive, tim23-1 inh inactive, ATG4B inhibitor inactive and tim10-1 confirm 31.6.
`CCCCc1cc(=O)oc2cc(C)c(CN3CCCC3)c(O)c12` gave SKKanGAS inh inactive, tim10-1 inh inactive, TIM10 inh inactive, tim23-1 inh inactive and ATG4B inhibitor inactive.
For CCOC(=O)Nc1ccc2c(c1)N(C(=O)CN1CCN(C)CC1)c1ccccc1CC2 the results were SKKanGAS inh inactive, tim10-1 inh inactive, TIM10 inh inactive, PfHsp90 set2 inactive, tim23-1 inh inactive and ATG4B inhibitor inactive.
Screening Oc1c(N=NC(=S)Nc2ccccc2F)c2ccccc2n1Cc1ccccc1 returned SKKanGAS inh inconclusive, tim10-1 inh inactive, TIM10 inh inactive, PfHsp90 set2 inactive, tim23-1 inh inactive and ATG4B inhibitor inactive.
`CCn1c(=O)c(C(=O)Nn2c(C)nc3ccccc3c2=O)c(O)c2ccccc21` gave SKKanGAS inh inactive, tim10-1 inh 43, TIM10 inh inactive, tim23-1 inh inactive, ATG4B inhibitor inactive and tim10-1 confirm inactive.
Screening Cc1ccccc1-c1nc(SCc2ccccn2)c2c(=O)n(C)c(=O)n(C)c2n1 returned SKKanGAS inh inactive, tim10-1 inh inactive, TIM10 inh inactive, PfHsp90 set2 inactive, tim23-1 inh inactive and ATG4B inhibitor inactive.
c1ccc(-c2n[nH]c3c2CCC3)cc1 was read as SKKanGAS inh inactive, tim10-1 inh inactive, TIM10 inh inactive, PfHsp90 set2 inactive, tim23-1 inh inactive and ATG4B inhibitor inactive.
For CCC(c1nnnn1Cc1ccccc1)N1CCN(c2ccccc2)CC1 (stereo not given) the results were SKKanGAS inh inactive, tim10-1 inh 41, TIM10 inh inactive, tim23-1 inh inactive, ATG4B inhibitor inactive and tim10-1 confirm inactive.
Screening O=C(Nc1cc(Sc2ccccn2)cc([N+](=O)[O-])c1)c1cccc(F)c1 returned SKKanGAS inh inactive, tim10-1 inh 43.9, TIM10 inh inactive, PfHsp90 set2 inactive, tim23-1 inh inactive, ATG4B inhibitor inactive and tim10-1 confirm 53.5.
Cc1ccc(C(=O)N2CCC3(CC2)Oc2ccc(F)cc2C(=O)C32CC(c3ccc(Cl)cc3)=NO2)s1 (stereo not given) was read as SKKanGAS inh inactive, tim10-1 inh 50.8, TIM10 inh inactive, tim23-1 inh inactive, ATG4B inhibitor inactive and tim10-1 confirm 32.8.
`Cc1ccc(C(=O)N2CCC3(CC2)Oc2ccc(Cl)cc2C(=O)C32CC(c3ccc(Cl)cc3)=NO2)s1` (stereo not given) gave SKKanGAS inh inactive, tim10-1 inh inactive, TIM10 inh inactive, PfHsp90 set2 inactive, tim23-1 inh inactive and ATG4B inhibitor inactive.
Screening Cc1cc(C)nc(Nc2nc3ccccc3o2)n1 returned SKKanGAS inh inactive, tim10-1 inh inactive, TIM10 inh inactive, PfHsp90 set2 inactive, tim23-1 inh inactive and ATG4B inhibitor inactive.
`Cc1ccc(C(=O)c2oc3ccc(Cl)cc3c2NC(=O)CN2CCN(C)CC2)cc1` gave SKKanGAS inh inactive, tim10-1 inh 49.0, TIM10 inh inactive, PfHsp90 set2 inactive, tim23-1 inh inactive, ATG4B inhibitor inactive and tim10-1 confirm inactive.
`CCOC(=O)N1CCN(C2=C(NS(=O)(=O)c3ccc(C)cc3)C(=O)c3ccccc3C2=O)CC1` gave SKKanGAS inh inactive, tim10-1 inh 49, TIM10 inh inactive, PfHsp90 set2 inactive, tim23-1 inh inactive, ATG4B inhibitor inactive and tim10-1 confirm inactive.
COc1ccc(Cl)cc1C(=O)O/N=C(\N)c1ccncc1 was read as SKKanGAS inh inactive, tim10-1 inh inactive, TIM10 inh inactive, PfHsp90 set2 inactive, tim23-1 inh inactive and ATG4B inhibitor inactive.
Screening O=C(NC(=S)Nc1ncc(Br)cc1Br)c1cncc(Br)c1 returned SKKanGAS inh inactive, tim10-1 inh 40.4, TIM10 inh inactive, PfHsp90 set2 inactive, tim23-1 inh inactive, ATG4B inhibitor inactive and tim10-1 confirm inactive.
C(=C\c1nnc2c3ccccc3ncn12)/c1ccccc1 was read as SKKanGAS inh inactive, PfHsp90 set2 inactive and ATG4B inhibitor inactive.
COc1ccccc1/C(C)=N/NC(=S)NCc1ccccc1 was read as SKKanGAS inh inactive, tim10-1 inh 47, TIM10 inh inactive, PfHsp90 set2 inactive, tim23-1 inh inactive, ATG4B inhibitor inactive and tim10-1 confirm inactive.
Cc1nn(C)c(C(=O)N/N=C/c2ccncc2)c1Cl was read as SKKanGAS inh inactive, tim10-1 inh inactive, TIM10 inh inactive, PfHsp90 set2 inactive, tim23-1 inh inactive and ATG4B inhibitor inactive.
`N#Cc1c(NC(=O)CSc2ncnc3c2cnn3-c2ccccc2Cl)sc2c1CCCC2` gave SKKanGAS inh inactive, tim10-1 inh inactive, TIM10 inh inactive, PfHsp90 set2 inactive, tim23-1 inh inactive and ATG4B inhibitor inactive.
Screening CCOC(=O)c1sc(NS(=O)(=O)c2cc(C)ccc2C)nc1C returned SKKanGAS inh inactive, tim10-1 inh inactive, TIM10 inh inactive, tim23-1 inh inactive and ATG4B inhibitor inactive.
C/C(=N\OC(=O)NC(C)C)c1sc(-c2ccc(Cl)cc2)nc1C was read as SKKanGAS inh inactive, tim10-1 inh 45.0, TIM10 inh inactive, PfHsp90 set2 inactive, tim23-1 inh inactive, ATG4B inhibitor inactive and tim10-1 confirm 41.8.
`O=C(N1CCCCC1)N1CCN(C(=O)N(c2ccccc2)c2ccccc2)CC1` gave SKKanGAS inh inactive, tim10-1 inh inactive, TIM10 inh inactive, PfHsp90 set2 inactive, tim23-1 inh inactive and ATG4B inhibitor inactive.
`CCOC(=O)Cc1nc(-c2ccccc2)n[nH]1` gave SKKanGAS inh inactive, tim10-1 inh inactive, TIM10 inh inactive, PfHsp90 set2 inactive, tim23-1 inh inactive and ATG4B inhibitor inactive.
